# Measurements taken from PubChem BioAssay (NCI).
# The panel holds about 83,000 compounds, 20% with a hit somewhere; the sample as a whole holds those more often.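 The test compound was applied at a single concentration to cells in 96-well plates for 48 hours, and percent growth was recorded.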 Unmarked numbers belong to inactive results. The source made the active and inactive calls. How the source made its calls: active means growth percent below 10; inactive means the rest.
# How the values were obtained:
# Assay in all cases: NCI-60 one-dose screen, 48 h (100 = growth as untreated, 0 = no growth, -100 = all killed)
# Conditions in all cases: 10 µM unless noted
# SK-MEL-2 melanoma = tested on: SK-MEL-2 melanoma
# EKVX NSCLC = tested on: EKVX NSCLC
# SN12C renal = tested on: SN12C renal
# UO-31 renal = tested on: UO-31 renal
# TK-10 renal = tested on: TK-10 renal
# ACHN renal = tested on: ACHN renal
# CAKI-1 renal = tested on: CAKI-1 renal
# A498 renal = tested on: A498 renal
# CCRF-CEM leukemia = tested on: CCRF-CEM leukemia
# MOLT-4 leukemia = tested on: MOLT-4 leukemia
# RPMI-8226 leukemia = tested on: RPMI-8226 leukemia
# OVCAR-8 ovarian = tested on: OVCAR-8 ovarian
# OVCAR-5 ovarian = tested on: OVCAR-5 ovarian
# OVCAR-4 ovarian = tested on: OVCAR-4 ovarian
# SK-OV-3 ovarian = tested on: SK-OV-3 ovarian
# IGROV1 ovarian = tested on: IGROV1 ovarian
# OVCAR-3 ovarian = tested on: OVCAR-3 ovarian
# HS 578T breast = tested on: HS 578T breast
# NCI/ADR-RES ovarian = tested on: NCI/ADR-RES ovarian
# SR leukemia = tested on: SR leukemia
SMILES,growth (SK-MEL-2 melanoma) [%],growth (EKVX NSCLC) [%],growth (SN12C renal) [%],growth (UO-31 renal),growth (TK-10 renal),growth (ACHN renal),growth (CAKI-1 renal),growth (A498 renal),growth (CCRF-CEM leukemia),growth (MOLT-4 leukemia),growth (RPMI-8226 leukemia),growth (OVCAR-8 ovarian) [%],growth (OVCAR-5 ovarian) [%],growth (OVCAR-4 ovarian),growth (SK-OV-3 ovarian),growth (IGROV1 ovarian),growth (OVCAR-3 ovarian),growth (HS 578T breast),growth (NCI/ADR-RES ovarian),growth (SR leukemia)
COc1ccc([C@H]2c3cc(OC)c(OC)cc3C=C(C=O)C2CO)cc1OC (stereo not given in full),20.8,91.2,68,68.4%,73.4%,57.8%,52.4%,104%,56.4%,49.5%,61.5%,60.8,106,63.5%,73.3%,34.1%,-30.6% (active),14.2%,,
COc1ccc(-c2cc3c4c(nc5ccccc5c4c2)CC(c2cc(OC)c(OC)c(OC)c2)O3)cc1 (stereo not given),66.3,65,32.3,-26.3% (active),7.8% (active),-46% (active),1.26% (active),70.4%,99.1%,102%,25.1%,32,18.4,-9.24% (active),20.2%,52.5%,41.9%,13.2%,41.4%,
c1ccc(Nc2cc(-c3cccnc3)[nH]n2)cc1,112,98.1,99.3,80%,103%,91.8%,90.1%,69%,106%,93.6%,103%,95.8,93.6,96.6%,92.9%,95.7%,100%,101%,105%,
Cc1ccc(/C=C2\Oc3ccc(O)c(O)c3C2=O)cc1,87.6,19.7,62.8,13.5%,98%,29.1%,34.4%,70.2%,15.6%,29.6%,51.1%,44.5,68.5,43.7%,63.6%,38.1%,11.7%,62.5%,,
COc1ccc(C(Cc2ccccc2)NCCN2CCOCC2)cc1 (stereo not given),95.9,104,99.6,84.5%,95.4%,106%,98.8%,101%,113%,93.8%,,,94.7,98.7%,102%,91.8%,100%,107%,,96.4%
COc1ccc(-c2cnc3ccccc3n2)cc1,112,88.2,93.7,81.9%,91.3%,97.9%,84.4%,95%,97.4%,103%,97.2%,99.7,92.6,94.2%,98.5%,94.9%,103%,89.4%,,
O=c1c2cc(F)ccc2sc2c(NCCCNCCO)nc3ccccc3c12,90.9,51.9,46.9,10.9%,41%,8.85% (active),-9.01% (active),2.69% (active),6.27% (active),-31.6% (active),,26,63.4,33.3%,79.7%,,-14.6% (active),34.5%,32.4%,-45.1% (active)
Nc1ccccc1-c1cc2c(c3c1[nH]c1ccccc13)CCCCC2,92.5,89.9,99.7,96.7%,101%,107%,114%,119%,93.1%,90.8%,,,108,105%,115%,97%,102%,95.2%,94.8%,94.2%
C=C1CC[C@H](C(C)C)[C@@H]2[C@H]1[C@H]1CC(=C)[C@@H](O)CC[C@@](C)(O)[C@@H]2O1,80.9,98.1,109,82.6%,103%,95.8%,95.1%,89.3%,94%,119%,93.3%,99.4,79.5,98.5%,109%,107%,101%,92.4%,,
Cc1nc(S(=O)(=O)c2ccccc2)c(S(=O)(=O)Cc2ccc([N+](=O)[O-])cc2)o1,89.2,104,89.9,72.5%,105%,87.6%,95.6%,81.8%,82.8%,90.7%,82.6%,100,86.5,93.1%,99.1%,95.8%,83.9%,87.6%,104%,
OC(COc1ccccc1Cl)CN1CCN(c2cccc(Cl)c2)CC1 (stereo not given),106,119,104,83.1%,107%,101%,99.1%,108%,113%,107%,115%,91.9,97.8,110%,109%,122%,113%,112%,113%,
COc1c(B(O)O)cc(F)cc1-c1nc2ccc3[nH]ncc3c2c2c1CCCC2,18.7,10.2,11.6,5.35% (active),21.5%,9.67% (active),-5.6% (active),-67.9% (active),10.9%,9.89% (active),-9.77% (active),16.1,15.4,25.8%,19.3%,10.6%,11.9%,-2.19% (active),16.1%,
CCOC(=O)Cn1c(C)c(/C=N/NC(=O)c2cc3c(ccc4ccccc43)o2)c2ccccc21,44.1,41.1,34.4,40.2%,58.8%,28.4%,47.1%,-6.48% (active),11.3%,18.7%,10.6%,15.5,40,51%,6.12% (active),26.3%,0.688% (active),34.7%,8.7% (active),
CCOC(=O)Nc1ccc(C(=O)/C=C/c2ccccc2)cc1,105,105,87,51.9%,103%,102%,105%,92.1%,91.6%,78.8%,18.9%,92.3,102,103%,110%,-22.8% (active),86.8%,93.6%,89%,
COc1ccc2c(c1)c(-c1nn3cc(-c4cccs4)nc3s1)cn2C,91.5,66.2,79.3,39.3%,73.3%,69.9%,55.3%,50.3%,67%,45.7%,68.8%,85.3,66.5,70.6%,84.8%,52.9%,96.4%,45.1%,80.3%,
COc1ccc2c(c1)nc(NNC(=O)c1cnccn1)c1cccn12,64.8,22.2,35.4,4.76% (active),31.1%,7.83% (active),21.3%,49.2%,11.7%,5.36% (active),23.5%,24.1,42.3,17.5%,26.5%,16.3%,15.3%,78.2%,9.97% (active),
N#Cc1ccc(NC(=O)c2sc3nc4c(cc3c2N)C(=O)CCC4)cc1,83,93.6,98.3,104%,65.9%,108%,93.3%,79.6%,99.8%,115%,95.7%,105,89.2,106%,106%,113%,114%,111%,106%,
